# Laboratory results published in PubChem BioAssay (Tox21).
# “And” between values parts separate entries of the source, which are not always exact repeats. Identical values can stand only once. Results filed as inconclusive are left out. Where a call stands in place of a potency, no number is given. A structure can be active in one record and inactive in another. The source made the active and inactive calls. Unless noted, calls come from the whole dose curve; as a rule, active = well fitted curve in the direction sought with a large enough effect in the repeat runs; inconclusive = weak or mixed curves; inactive = no such curve, though single readings can be large; an effect the other way counts as inactive or inconclusive.
# Key:
# [1] = qHTS assay to identify aromatase inhibitors - cell viability counter screen (AID 743084);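 note: cells stimulated with testosterone during compound exposure; nearly all actives have a fitted effect of over 55% in size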; note: potency is the fitted concentration of half-maximal effect
# [2] = qHTS assay to identify small molecule that activate the aryl hydrocarbon receptor (AhR) signaling pathway - cell viability counter screen (AID 743086); note: nearly all actives have a fitted effect of over 45% in size; note: potency is the fitted concentration of half-maximal effect
# Summary of the method: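 HepG2-AhR-luc (HG2L7.5c1) cells, 4000/well, were preincubated 5 h at 37C, exposed to compound in qHTS format for 24 hr at 37C, then given CellTiter-Fluor for 30 min; viability was read as fluorescence in the reporter wells.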
# [3] = target: Peroxisome proliferator-activated receptor gamma (Homo sapiens) (UniProt P37231); test: qHTS assay to identify small molecule agonists of the peroxisome proliferator-activated receptor gamma (PPARg) signaling pathway (AID 743094; active = well fitted activation curve with a large enough effect in the signal ratio in the repeat runs, not every such curve was filed as active; the % refers to the signal ratio; note: potency is the fitted concentration of half-maximal effect)
# Summary of the method: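 Stably transfected HEK293H cells (GeneBLAzer PPARg UAS-bla) were incubated with test substances for 17 h at 37C after a 5 h pre-incubation; beta-lactamase activity was then detected by FRET substrate fluorescence.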
# [4] = qHTS assay for small molecule activators of the heat shock response signaling pathway - cell viability counter screen (AID 743209); note: nearly all actives have a fitted effect of over 50% in size; note: potency is the fitted concentration of half-maximal effect
# Summary of the method: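 Quantitative HTS format, Tox21 10K library. HeLa cells carrying an HSE-driven beta-lactamase reporter were treated 5 h at 37 C, then assessed for viability by CellTiter-Glo luminescence.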
# [5] = qHTS assay to identify small molecule antagonists of the peroxisome proliferator-activated receptor gamma (PPARg) signaling pathway - cell viability counter screen (AID 743194); conditions: Potency: co-treated with 50 nM rosiglitazone unless noted; note: nearly all actives have a fitted effect of over 55% in size; note: potency is the fitted concentration of half-maximal effect
# Summary of the method: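 PPARg-UAS-bla HEK293H cells were plated, rested 5 h at 37 C, then treated with compounds plus rosiglitazone (50 nM final) for 17 h at 37 C; viability was then read by CellTiter-Glo luminescence after 30 min at room temperature.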
# [6] = qHTS assay for small molecule agonists of the antioxidant response element (ARE) signaling pathway (AID 743202; active = well fitted activation curve with a large enough effect in the signal ratio in the repeat runs, not every such curve was filed as active; the % refers to the signal ratio; note: potency is the fitted concentration of half-maximal effect)
# Summary of the method: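 Compounds delivered in DMSO to ARE-bla HepG2 cells (2,000 cells/well, pre-incubated 5 h) and left 16 h at 37 C. LiveBLAzer B/G FRET substrate then added for 2 h at RT before fluorescence reading.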
# [7] = qHTS assay for small molecule agonists of the antioxidant response element (ARE) signaling pathway - cell viability counter screen (AID 743203; calls by dose curve; note: nearly all actives have a fitted effect of over 55% in size; note: potency is the fitted concentration of half-maximal effect)
# Summary of the method: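 Cells (ARE-bla HepG2, 2,000/well) receive DMSO-dissolved compounds after a 5 hrs rest. Plates incubate 16 hrs at 37C/5% CO2. CellTiter-Glo luminescence is then recorded after 30 min at room temperature.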
# [8] = target: Aryl hydrocarbon receptor (Homo sapiens) (UniProt P35869); test: qHTS assay to identify small molecule that activate the aryl hydrocarbon receptor (AhR) signaling pathway (AID 743085); note: nearly all actives have a fitted effect of over 15% in size; note: potency is the fitted concentration of half-maximal effect;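 for activation: HG2L7.5c1 human HepG2 liver cells with stably integrated DRE-driven firefly reporter; series mostly up to about 70 µM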
# Summary of the method: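 Reporter assay in engineered HepG2 line HG2L7.5c1, whose plasmid carries twenty dioxin responsive elements upstream of firefly luciferase. Treatment lasted 24 h at 37C; ONE-Glo luminescence gauged induction.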
# [9] = qHTS assay for small molecule activators of the heat shock response signaling pathway (AID 743210; active = well fitted activation curve with a large enough effect in the signal ratio in the repeat runs, with a control signal flat, not every such curve was filed as active; the % refers to the signal ratio;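 note: HeLa cells with beta-lactamase reporter driven by heat shock elements; series mostly up to about 63 µM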)
# Summary of the method: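 Reporter gene assay: HeLa cells stably bearing an HSE-bla construct, compound treatment 5 h at 37 C, LiveBLAzer substrate 2.5 h at RT, fluorescence intensity.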
# Sequence of Aryl hydrocarbon receptor (Homo sapiens) (P35869 whole entry, looked up): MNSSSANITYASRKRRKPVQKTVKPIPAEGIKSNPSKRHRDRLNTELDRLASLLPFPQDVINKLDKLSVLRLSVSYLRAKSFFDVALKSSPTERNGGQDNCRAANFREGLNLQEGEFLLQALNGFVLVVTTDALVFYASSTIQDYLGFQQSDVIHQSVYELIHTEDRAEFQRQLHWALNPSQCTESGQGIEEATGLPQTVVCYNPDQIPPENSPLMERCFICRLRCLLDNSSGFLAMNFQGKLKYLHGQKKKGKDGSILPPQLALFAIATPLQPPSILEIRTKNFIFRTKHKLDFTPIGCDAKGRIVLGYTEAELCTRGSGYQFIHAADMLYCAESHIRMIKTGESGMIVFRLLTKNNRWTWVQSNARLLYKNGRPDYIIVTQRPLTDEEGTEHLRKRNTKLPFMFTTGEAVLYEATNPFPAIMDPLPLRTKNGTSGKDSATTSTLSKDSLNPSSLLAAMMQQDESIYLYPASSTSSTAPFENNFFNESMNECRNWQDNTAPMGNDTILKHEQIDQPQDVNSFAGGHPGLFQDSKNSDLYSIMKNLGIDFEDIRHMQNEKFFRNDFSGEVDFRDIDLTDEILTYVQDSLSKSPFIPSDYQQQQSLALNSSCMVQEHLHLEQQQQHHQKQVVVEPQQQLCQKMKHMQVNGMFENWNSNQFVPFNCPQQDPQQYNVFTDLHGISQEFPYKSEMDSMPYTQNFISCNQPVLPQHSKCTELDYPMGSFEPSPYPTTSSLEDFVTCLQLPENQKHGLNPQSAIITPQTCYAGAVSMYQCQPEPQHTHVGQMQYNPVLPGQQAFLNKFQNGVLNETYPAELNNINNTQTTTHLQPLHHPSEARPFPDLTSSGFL
# Sequence of Peroxisome proliferator-activated receptor gamma (Homo sapiens) (P37231 whole entry, looked up): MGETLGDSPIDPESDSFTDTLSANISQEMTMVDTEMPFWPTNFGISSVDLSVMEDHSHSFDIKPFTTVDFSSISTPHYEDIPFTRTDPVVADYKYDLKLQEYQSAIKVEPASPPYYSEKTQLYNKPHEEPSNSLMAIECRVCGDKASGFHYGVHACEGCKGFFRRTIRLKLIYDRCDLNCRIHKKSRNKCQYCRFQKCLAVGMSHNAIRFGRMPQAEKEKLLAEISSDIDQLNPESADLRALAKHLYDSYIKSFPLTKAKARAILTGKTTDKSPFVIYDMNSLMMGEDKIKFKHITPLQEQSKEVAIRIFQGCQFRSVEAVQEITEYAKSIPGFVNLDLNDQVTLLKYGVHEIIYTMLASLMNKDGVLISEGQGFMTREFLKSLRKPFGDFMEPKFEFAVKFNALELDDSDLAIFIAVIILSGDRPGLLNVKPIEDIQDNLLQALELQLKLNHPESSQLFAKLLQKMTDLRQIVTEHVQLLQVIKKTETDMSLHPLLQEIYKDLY
compound,measurement,setting,value
Clc1ccc(CO/N=C(\Cn2ccnc2)c2ccc(Cl)cc2Cl)c(Cl)c1,Potency,[1],inactive
same,Potency,[2],inactive
same,Potency,[3],inactive
same,Potency,[4],23.7 µM (active)
Nc1ccccc1C(=O)Oc1ccc2ccccc2c1,Potency,[1],inactive
same,Potency,[2],inactive
same,Potency,[5],inactive
same,Potency,[6],21.7 µM (active)
same,Potency,[7],inactive
CCOP(=O)(NC(C)C)Oc1ccc(SC)c(C)c1 (stereo unspecified),Potency,[1],inactive
same,Potency,[8],14.8 µM (active)
same,Potency,[7],inactive
CN(C)[C@@H]1C(=O)C(C(N)=O)=C(O)[C@@]2(O)C(=O)C3=C(O)c4c(O)ccc(Cl)c4[C@@](C)(O)[C@H]3C[C@@H]12,Potency,[1],inactive
same,Potency,[8],inactive
same,Potency,[7],inactive
same,Potency,[4],inactive
O=c1oc2ccccc2c(O)c1Cc1c(O)c2ccccc2oc1=O,Potency,[1],inactive
same,Potency,[8],inactive
same,Potency,[5],inactive
same,Potency,[4],inactive
CCOP(=S)(OCC)OC(Cl)C(Cl)(Cl)Cl (stereo unspecified),Potency,[1],inactive
same,Potency,[8],inactive
same,Potency,[4],inactive
same,Potency,[9],inactive
O=[N+]([O-])c1c2ccccc2cc2ccccc12,Potency,[1],inactive
same,Potency,[8],15.8 µM (active)
same,Potency,[4],inactive
CC(C)(C)C(O)/C(=C\c1ccc(Cl)cc1Cl)n1cncn1 (stereo unspecified),Potency,[1],74 µM (active)
same,Potency,[8],inactive
same,Potency,[7],74 µM (active)
same,Potency,[4],inactive
C[C@H]1O[C@@H](O[C@H]2[C@@H](O)C[C@H](O[C@H]3[C@@H](O)C[C@H](O[C@H]4CC[C@@]5(C)[C@H](CC[C@@H]6[C@@H]5CC[C@]5(C)[C@@H](C7=CC(=O)OC7)CC[C@]65O)C4)O[C@@H]3C)O[C@@H]2C)C[C@H](O)[C@@H]1O,Potency,[1],inactive
same,Potency,[2],inactive
same,Potency,[5],7.8 nM (active) and 33.5 nM (active)
same,Potency,[7],10.9 nM (active) and 6 nM (active)
same,Potency,[4],87.7 nM (active) and 376 nM (active)
COC(=O)N(C(=O)N1CO[C@@]2(C(=O)OC)Cc3cc(Cl)ccc3C2=N1)c1ccc(OC(F)(F)F)cc1,Potency,[1],inactive
same,Potency,[8],inactive
same,Potency,[7],inactive
same,Potency,[4],inactive
O=C(CCl)C(Cl)Cl,Potency,[1],8.71 µM (active)
same,Potency,[8],inactive
same,Potency,[7],61.7 µM (active)
OC(c1ccc(Cl)cc1)(c1ccc(Cl)cc1)C(Cl)(Cl)Cl,Potency,[1],61.1 µM (active)
same,Potency,[2],inactive
same,Potency,[5],15.5 µM (active)
same,Potency,[7],43.3 µM (active)
CCCCCCCCCCCCCCCCCCn1cc[n+](C)c1,Potency,[1],21.6 µM (active)
same,Potency,[8],inactive
same,Potency,[7],15.3 µM (active)
same,Potency,[4],43.4 µM (active)
Clc1ccc(CCC(Cn2ccnc2)Sc2c(Cl)cccc2Cl)cc1 (stereo unspecified),Potency,[1],inactive
same,Potency,[2],inactive
Fc1ccc(Oc2ccnc3cc(Cl)cc(Cl)c23)cc1,Potency,[1],inactive
same,Potency,[2],inactive
same,Potency,[3],43.6 µM (active)
same,Potency,[6],12.2 µM (active)
O=[N+]([O-])c1cc([N+](=O)[O-])c2ccccc2c1,Potency,[8],16.3 µM (active)
same,Potency,[2],inactive
CCCCCCCCCCCCBr,Potency,[1],inactive
same,Potency,[8],inactive
same,Potency,[5],inactive
same,Potency,[4],inactive
same,Potency,[9],inactive
CC(C)C1CCC(Cc2ccc(Cl)cc2)C1(O)Cn1cncn1 (stereo unspecified),Potency,[1],24.1 µM (active)
same,Potency,[8],inactive
same,Potency,[4],inactive
CCCN(CCC)c1c([N+](=O)[O-])cc(S(N)(=O)=O)cc1[N+](=O)[O-],Potency,[1],32.7 µM (active)
same,Potency,[2],44.4 µM (active)
same,Potency,[5],58.6 µM (active)
same,Potency,[7],29.1 µM (active)
CCc1nn(C)c(C(=O)NCc2ccc(C(C)(C)C)cc2)c1Cl,Potency,[1],61.1 µM (active)
same,Potency,[8],inactive
same,Potency,[7],24.3 µM (active)
same,Potency,[4],54.9 µM (active)
COP(=S)(OC)Oc1cc(Cl)c(Br)cc1Cl,Potency,[1],inactive
same,Potency,[5],34.7 µM (active)
same,Potency,[4],inactive
same,Potency,[9],inactive
c1ccc(Nc2ccc3ccccc3c2)cc1,Potency,[1],54.2 µM (active)
same,Potency,[5],inactive
same,Potency,[7],inactive
same,Potency,[4],inactive and 54.9 µM (active)
same,Potency,[9],inactive
COc1ccc(N)cc1N,Potency,[1],12.6 µM (active)
same,Potency,[5],21 µM (active)
same,Potency,[7],19.9 µM (active) and 29.4 µM (active)
same,Potency,[4],8.01 µM (active)
BrC(Br)C(Br)(Br)Br,Potency,[1],54.8 µM (active)
same,Potency,[2],inactive
same,Potency,[7],54.8 µM (active)
same,Potency,[4],inactive
CCOCCOC(C)=O,Potency,[1],inactive
same,Potency,[2],inactive
same,Potency,[5],inactive
same,Potency,[7],inactive
same,Potency,[9],inactive
CC(=O)OC1(c2ccccc2)CCN(CCc2ccccc2)CC1,Potency,[1],inactive
same,Potency,[5],inactive
same,Potency,[7],inactive
same,Potency,[4],inactive
same,Potency,[9],inactive
Cc1cc(C(C)(C)c2cc(C)c(O)c(C)c2)cc(C)c1O,Potency,[1],26.4 µM (active)
same,Potency,[8],inactive
same,Potency,[9],inactive
CC1(C)C(/C=C(\Cl)C(F)(F)F)C1C(=O)OC(C#N)c1cccc(Oc2ccccc2)c1 (stereo unspecified),Potency,[1],inactive
same,Potency,[2],inactive
same,Potency,[5],inactive
same,Potency,[7],inactive
same,Potency,[4],inactive
O=CC(Br)(Br)Br,Potency,[1],6.84 µM (active)
same,Potency,[2],48.4 µM (active)
same,Potency,[5],6.14 µM (active)
same,Potency,[7],54.3 µM (active)
same,Potency,[4],6.14 µM (active)
Cc1ccc(OP(=O)(Oc2ccccc2)Oc2ccccc2)cc1,Potency,[1],inactive
same,Potency,[3],inactive
same,Potency,[5],inactive
same,Potency,[7],inactive
same,Potency,[4],inactive
same,Potency,[9],inactive
CC(C)N1C(=O)N(c2ccccc2)CSC1=NC(C)(C)C,Potency,[8],inactive
same,Potency,[2],inactive
Oc1ccc(C(=C(Cl)Cl)c2ccc(O)cc2)cc1,Potency,[1],48.5 µM (active)
same,Potency,[6],24.3 µM (active)
same,Potency,[4],inactive
O=C/C(Cl)=C(/Cl)C(=O)O,Potency,[8],inactive
same,Potency,[2],inactive
same,Potency,[5],inactive
same,Potency,[7],inactive
same,Potency,[4],38.9 µM (active)
O=S(=O)(c1ccc(Cl)cc1)c1ccc(Cl)cc1,Potency,[8],inactive
same,Potency,[2],inactive
same,Potency,[7],inactive
same,Potency,[4],inactive
Nc1ccc(Cc2ccc(N)c(Cl)c2)cc1Cl,Potency,[2],inactive
ClC1=C(Cl)[C@]2(Cl)[C@@H]3[C@@H]4C[C@@H]([C@H]5O[C@@H]45)[C@@H]3[C@@]1(Cl)C2(Cl)Cl,Potency,[8],inactive
same,Potency,[2],inactive
same,Potency,[5],43.6 µM (active)
same,Potency,[7],54.5 µM (active)
same,Potency,[4],48.9 µM (active)
